Bioassay records: PubChem BioAssay, several laboratories
Sampled rows, rich in hits. Any-hit rate of the full collection: about 4.7%.
3CLpro inhibitor: SARS-CoV 3CLpro protease inhibition; 0.14% of 290,000 active; AID 1706; inhibition, % at 6 µM; recombinant SARS-CoV 3CLpro, quenched FRET peptide cleavage; in the data active = inhibition above about 12%
RecA splice inh: blocks M. tuberculosis RecA intein splicing. 0.75% of 290,000 active. AID 2221. cell-free RecA intein splicing, fluorescence. inhibition, % (concentration not given with the values); in the data active = inhibition above about 30%;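 also: 0% = vehicle wells and 100% = reference inhibitor control wells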
VHR inh abs: inhibitors of human VHR1 phosphatase (DUSP3); P51452; inhibition, % at 13.3 µM; recombinant VHR phosphatase, pNPP absorbance; 0.52% of 290,000 active; in the data active = inhibition above about 50%
Target sequence (P51452 whole entry, looked up): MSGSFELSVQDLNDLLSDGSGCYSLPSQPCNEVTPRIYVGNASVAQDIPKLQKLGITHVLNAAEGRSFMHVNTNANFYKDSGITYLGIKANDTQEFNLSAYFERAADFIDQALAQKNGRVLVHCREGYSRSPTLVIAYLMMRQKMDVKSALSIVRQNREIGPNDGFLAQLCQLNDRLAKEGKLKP
GDH-TPI inh: counter-screen for M. tuberculosis FBA inhibitors: GDH-TPI coupled enzymes; GDH-TPI coupled enzyme counterscreen, NADH absorbance; inhibition, % at 4.8 µM; 1.2% of 360,000 active; AID 588335;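 also: 0% = DMSO wells and 100% = wells lacking the enzyme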
CCHFV vOTU inh: blocks the CCHF virus ovarian tumor domain protease; CCHFV vOTU protease, Pep-AMC fluorescence; inhibition, % at 11.5 µM; 0.55% of 370,000 active; also: 0% = vehicle wells with enzyme and 100% = no enzyme wells
Mtb FBA inh: Mtb fructose-bisphosphate aldolase inhibition | purified M. tuberculosis FBA, fluorescence read-out | inhibition, % at 1 µM | 2.3% of 360,000 active | AID 588726; in the data active = inhibition above about 27%;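 also: 0% = vehicle and 100% = reference inhibitor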
Target sequence (P9WQA3 whole entry, looked up): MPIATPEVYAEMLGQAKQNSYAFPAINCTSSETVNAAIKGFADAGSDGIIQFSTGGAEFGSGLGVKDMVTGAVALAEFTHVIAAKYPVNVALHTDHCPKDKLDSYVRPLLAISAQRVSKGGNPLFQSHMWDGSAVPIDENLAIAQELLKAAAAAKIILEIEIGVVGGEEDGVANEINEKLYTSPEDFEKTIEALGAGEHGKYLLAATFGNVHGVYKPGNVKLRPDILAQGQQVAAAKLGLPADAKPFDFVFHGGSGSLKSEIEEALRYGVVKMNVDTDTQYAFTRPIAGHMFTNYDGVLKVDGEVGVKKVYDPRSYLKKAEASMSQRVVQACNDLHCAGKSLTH
Starred values were filed as active, the others as inactive; i = inactive; / = not tested or not shown; + = active, no number. Rule as the data show it, unless noted: active = inhibition above about 30%; inactive = the rest.

SMILES | 3CLpro inhibitor | RecA splice inh | VHR inh abs | GDH-TPI inh | CCHFV vOTU inh | Mtb FBA inh
COc1ccc(/C=N/NC(=O)c2nnn(-c3nonc3N)c2-c2cccs2)cc1OC | 3 | 2 | 17 | 69* | 3 | 7
CCN1CCN(C(=O)CN2C(=O)c3ccccc3S2(=O)=O)CC1 | / | -1 | / | 4 | 3 | -1
Cc1ccc(NC(=S)N/N=C/c2ccc(OCCC(C)C)cc2)c(C)c1 | -1 | -1 | 2 | 36* | 17 | 3
COc1ccc(C2CCCCC2SCC(=O)O)cc1OC (stereo unspecified) | / | / | / | -3 | -21 | 2
C=CCn1c(O)c(/C=N/N2CCCCC2c2cccnc2)c(=O)[nH]c1=S (stereo unspecified) | -5 | -2 | -5 | 31* | 12 | -2
CNC(=O)c1cc2c(=O)n3cccc(C)c3nc2n(C(C)C)c1=N | -2 | i | -12 | 7 | -315 | +
COc1cc(C2C=C(c3cccs3)Nc3ncnn32)cc(OC)c1OC (stereo unspecified) | -1 | / | 11 | 41* | / | -5
Cc1c(C)c2ccc(OCC(=O)Nc3nccs3)cc2oc1=O | -9 | 1 | 12 | 17 | -17 | 65*
CC(=O)Nc1cccc2c1Cc1cc([N+](=O)[O-])ccc1-2 | / | / | / | 40* | 6 | 1
Cc1ccc(CN2CCSc3ccc(C(=O)NCCCN4CCN(C)CC4)cc32)cc1 | -4 | -11 | 8 | 5 | -171 | 161*
COc1ccc(CC(N)c2csc(Nc3ccc(C(C)=O)cc3)n2)cc1 (stereo unspecified) | / | / | / | 38* | -2 | 3
CC(=O)Nc1cccc(-c2ccnc3c2CC(C)(C(=O)Nc2cccc(OC(F)(F)F)c2)O3)c1 (stereo unspecified) | / | / | / | 2 | 13 | -3
Cn1c(=O)c(C(=O)NC2CCCCCC2)c(O)c2ccccc21 | 4 | 4 | 60* | -7 | -9 | 2
C=CCN1C(=O)NC(c2ccc(OC)cc2)(C(F)(F)F)S/C1=C(\C#N)c1nnc(N2CCOCC2)n1-c1ccccc1 (stereo unspecified) | -1 | 43* | 2 | 7 | 9 | 0
CCOc1ccc(C2/C(=C(\O)c3ccc4c(c3)OCCO4)C(=O)C(=O)N2CCN2CCOCC2)cc1OC (stereo unspecified) | -3 | -3 | 13 | 34* | 3 | 0
CN(C)c1ccc(C(=O)c2ccc(N(C)C)cc2)cc1 | 3 | 0 | 27 | 40* | 7 | 2
Cc1cccc(NC(=O)Cn2cnc(S(=O)(=O)N3CCCC3)c2)c1C | 3 | -1 | 1 | 6 | 1 | 1
CCOC(=O)C1CCN(C(=O)c2cc3c(=O)n4ccccc4nc3s2)CC1 | -1 | -31 | 19 | 14 | -228 | 159*
CC(C)(C)c1ccc2c(c1)OC(C(=O)N/N=C/c1ccc([N+](=O)[O-])o1)CO2 (stereo unspecified) | 2 | / | 57* | 0 | 11 | -2
CCCCc1nnc(NC(=O)c2ccc3[nH]c(=O)c(=O)[nH]c3c2)s1 | -2 | 1 | 15 | 46* | 5 | 18
CC1CN(C(=O)Nc2ccc(F)cc2F)CC(C)O1 (stereo unspecified) | -2 | -4 | 14 | 8 | -4 | 0
CN1CCCCC(NC(=O)c2ccc(F)c(F)c2)C1=O (stereo unspecified) | / | / | / | / | 1 | /
COc1ccccc1N1CCN(C(=O)c2ccc(Cl)c(S(=O)(=O)N3CCOCC3)c2)CC1 | -2 | 0 | -19 | 2 | -3 | 8
CCOc1cc(C)c(Cl)cc1S(=O)(=O)NCc1ccco1 | -1 | -1 | 18 | 6 | 12 | 1
COc1cccc(CN2CCNC(=O)C2CC(=O)NCC(C)(C)N2CCOCC2)c1OC (stereo unspecified) | 8 | 0 | 15 | 4 | -7 | 0
SMILES | 3CLpro inhibitor | RecA splice inh | VHR inh abs | GDH-TPI inh | CCHFV vOTU inh | Mtb FBA inh
CC1(C)CC(=O)C2=C(C1)c1c(ccc3ccccc13)NC2c1ccc(OCC(=O)O)cc1 (stereo unspecified) | 5 | -118 | 17 | 18 | -206 | +
Cn1c(C(=O)NCc2ccccn2)cc2c(=O)n3ccccc3nc21 | 2 | -239 | -9 | 27 | -164 | 196*
O=S1(=O)N=C(N(CCO)/N=C/c2ccccc2)c2ccccc21 | -1 | -3 | 24 | 17 | 10 | 2
Cc1ccc(C(=O)NCCc2cccs2)cc1 | 5 | 0 | 36 | 13 | -17 | 1
C=CCN1C(=O)/C(=C2/Sc3ccccc3N2CCCS(=O)(=O)O)SC1=S | 1 | -11 | 50* | 13 | 11 | -28
CCCCC(=O)N(C)c1c(C)nc2ccc(C(=O)Nc3cccc(NS(C)(=O)=O)c3)cn12 | / | / | / | 1 | 3 | 5
N#Cc1c(-c2ccc3c(c2)OCO3)csc1N | 3 | 4 | 21 | 6 | 10 | 1
Cc1nc(N2CCOCC2)c2c(C)c(C(=O)Nc3ccccc3Cl)sc2n1 | 1 | -2 | 1 | 31* | -12 | -3
Cc1cc(=O)oc2c3c(cc(OCC(=O)N[C@@H](C)C(=O)O)c12)OC(C)(C)CC3 | -4 | -1 | 21 | 21 | -237 | +
O=C(c1cc2cc3ccc(Cl)cc3nc2o1)N1CCN(Cc2ccc3c(c2)OCO3)CC1 | / | / | / | 8 | -1 | 1
CCS(=O)(=O)NCCc1cc2c(OC)ccc(OC)c2[nH]c1=O | 6 | -2 | 53* | 8 | 2 | 0
CC(=O)Nc1nc(-c2ccc3ccccc3c2)cs1 | 2 | 1 | 16 | 21 | 0 | 6
CS(=O)(=O)c1ccc2nc(NC(=O)c3ccco3)sc2c1 | -7 | -3 | 30 | 46* | 20 | -2
Cc1nn(CCc2nn[nH]n2)c2nc(-c3ccc(C4CCCCC4)cc3)cc(C(F)(F)F)c12 | 1 | 34* | -21 | 0 | -3 | 1
N#Cc1c(-c2cccc(Cl)c2)[nH]c(=S)[nH]c1=O | 10 | 11 | 13 | 15 | 15 | 1
O=C(/C=C/NCc1cccnc1)c1ccc(-c2ccccc2)cc1 | -7 | 2 | -22 | 36* | 6 | 5
O=C(CSc1nc(-c2ccco2)cc(C(F)(F)F)n1)NCCCN1CCOCC1 | -4 | -3 | 10 | 15 | 28 | 2
Cc1ccc(S(=O)(=O)N2CCC(C(=O)NNC(=O)c3ccccc3O)CC2)cc1 | / | -3 | / | 14 | -5 | 19
O=C(NCc1ccco1)/C(=C/C=C\c1ccccc1)NC(=O)c1ccc(Br)o1 | 2 | 4 | 4 | 35* | 4 | -9
CC(=O)NC1=C(Nc2ccc(N(C)C)cc2)C(=O)c2ccccc2C1=O | 6 | 76* | 22 | 10 | 25 | -5
Cc1cccn2c(=O)c3cc(S(=O)(=O)c4ccccc4)c(=N)n(Cc4cccnc4)c3nc12 | -3 | -4 | 13 | 11 | -12 | 4
c1ccc(C2=NCCCO2)cc1 | / | / | / | 0 | 0 | 0
Cc1ccc(C(=O)/C=C/Nc2ccccn2)cc1 | -1 | -3 | / | 33* | -6 | 0
CC(=O)N1CCc2cc(S(=O)(=O)NCCC(=O)N3CCc4ccccc4C3)ccc21 | -4 | 3 | 14 | 3 | / | -2
Cc1oc2c(C)c3oc(=O)c(CCC(=O)N4C[C@H]5C[C@@H](C4)c4cccc(=O)n4C5)c(C)c3cc2c1C | -1 | 0 | 13 | 6 | 4 | 4
CCOc1cc(/C=C2/NC(=O)NC2=O)cc([N+](=O)[O-])c1O | 5 | 1 | 24 | 21 | 12 | -14
CCN(CC)c1ccc2cc(S(=O)(=O)c3ccc(Cl)cc3)c(=O)oc2c1 | -4 | / | 0 | 16 | -13 | 9
N=c1c(C(=O)NCCc2ccccc2)cc2c(=O)n3ccccc3nc2n1CC1CCCO1 (stereo unspecified) | -1 | i | 21 | 10 | -382 | +
